PP1 inh – PP1-alpha phosphatase inhibitors, primary screen, counter-screen for PP5 inhibitor project, biochemical, fluorescence, OMFP substrate, single point; 320,000 compounds, 0.9% hits; purified PP1alpha; inhibition, % at 6.7 µM;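 active means inhibition above the mean inhibition of all tested compounds plus 3 SD, computed separately for each screening campaign, cut at about 15% in these data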
Target sequence (P62136 whole entry, looked up): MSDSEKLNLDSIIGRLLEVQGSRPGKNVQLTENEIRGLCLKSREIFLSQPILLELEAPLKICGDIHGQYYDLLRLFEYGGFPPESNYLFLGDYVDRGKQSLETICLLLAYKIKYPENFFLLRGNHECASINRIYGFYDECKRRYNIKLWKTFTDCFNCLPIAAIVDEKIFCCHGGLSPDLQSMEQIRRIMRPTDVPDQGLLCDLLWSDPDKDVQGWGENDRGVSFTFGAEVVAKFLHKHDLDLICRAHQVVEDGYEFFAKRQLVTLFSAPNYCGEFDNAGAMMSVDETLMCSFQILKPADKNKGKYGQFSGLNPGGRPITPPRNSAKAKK
PAFAH2 FP inh – PAFAH2 enzyme inhibitors, primary screen, biochemical, fluorescence polarization, human | inhibition, % at 3.39 µM | recombinant PAFAH2, FP-rhodamine activity probe | 340,000 compounds, 0.99% hits | AID 492956, 2010;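 active means inhibition above the mean over all tested compounds plus 3 SD, cut at about 30% in these data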;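 further: inhibitors block probe labeling of enzyme so polarization drops; 0% = enzyme with DMSO and 100% = wells lacking PAFAH2 protein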
PP5 primary – PP5 phosphatase inhibitors, primary screen, biochemical, fluorescence; Serine/threonine-protein phosphatase 5 (Homo sapiens), P53041; purified PP5c, OMFP substrate fluorescence; inhibition, % at 6.7 µM; 320,000 compounds, 0.18% hits;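 active means inhibition above the campaign's mean inhibition across all tested compounds plus 3 SD, cut at about 9.5% in these data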;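 further: 0% = DMSO only and 100% = 100 µM cantharidin control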
pPAFAH inh – pPAFAH enzyme inhibitors, primary screen, biochemical, fluorescence polarization, human | recombinant pPAFAH, FP-rhodamine probe fluorescence polarization | inhibition, % at 3.39 µM | 330,000 compounds, 1.5% hits | Platelet-activating factor acetylhydrolase (Homo sapiens), Q13093;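 active means inhibition above the mean inhibition across the screen plus 3 SD, cut at about 25% in these data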;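 further: inhibitors block binding of the rhodamine activity-based probe so polarization drops; 0% = enzyme with DMSO and 100% = wells lacking pPAFAH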
PAFAH1B2 inh – PAFAH1B2 enzyme inhibitors, primary screen, biochemical, fluorescence polarization, human; recombinant PAFAH1B2, FP-rhodamine activity probe; AID 492953, 2010; inhibition, % at 3.39 µM; 340,000 compounds, 1.2% hits;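 active means inhibition above the mean of all tested compounds plus 3 SD, cut at about 24% in these data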;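 further: 0% = enzyme with DMSO and 100% = wells lacking PAFAH1B2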
Target sequence (P68402 whole entry, looked up): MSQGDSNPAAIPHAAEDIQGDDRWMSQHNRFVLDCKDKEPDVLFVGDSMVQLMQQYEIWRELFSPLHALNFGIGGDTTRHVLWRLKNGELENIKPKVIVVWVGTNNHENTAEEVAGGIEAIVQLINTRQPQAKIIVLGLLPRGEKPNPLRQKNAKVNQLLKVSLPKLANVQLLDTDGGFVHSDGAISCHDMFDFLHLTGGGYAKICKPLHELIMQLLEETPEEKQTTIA
PAFAH1B3 inh – PAFAH1B3 enzyme inhibitors, primary screen, biochemical, fluorescence polarization, human. Platelet-activating factor acetylhydrolase IB subunit alpha1 (Homo sapiens), Q15102. recombinant PAFAH1B3, FP-rhodamine probe. inhibition, % at 3.39 µM. 340,000 compounds, 0.28% hits;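 active means inhibition above the screen-wide average of all tested compounds plus 3 SD, cut at about 25% in these data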;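 further: 0% = enzyme with DMSO only and 100% = wells lacking PAFAH1B3 protein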
pPAFAH confirm – pPAFAH (PLA2G7) enzyme inhibitors, confirmation, biochemical, fluorescence polarization, human; 2,300 compounds, 72% hits; recombinant pPAFAH, FP-Rh probe fluorescence polarization; inhibition, % at 3.39 µM; AID 463230, 2010; shares compounds with pPAFAH inh;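 active means mean inhibition of the triplicate above the hit cutoff set for the earlier primary screen, cut at about 25% in these data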;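 further: 0% = enzyme with DMSO and 100% = wells lacking pPAFAH enzyme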
* hit, by the source's call; / = no result shown. A selection: hits, their analogues and other compounds. The true share with any hit is near 3.4%.

SMILES	PP1 inh	PAFAH2 FP inh	PP5 primary	pPAFAH inh	PAFAH1B2 inh	PAFAH1B3 inh	pPAFAH confirm
CN(C)CC/C=C1/c2ccccc2COc2ccc(CC(=O)O)cc21	3.1	0.1	-1.5	59.6*	-2.1	-0.6	4.4
CC(C)(C)CNC(=O)[C@]1(C)CCC[C@@]2(C)C3CC[C@@]4(C)C[C@]3(CCC21)CC4=O (stereo partly drawn)	1.2	-9.5	3.4	-0.2	-3.8	-1.2	/
CC(=O)[C@]1(O)Cc2c(O)c3c(c(O)c2[C@@H](O[C@H]2C[C@H](N)[C@H](O)[C@H](C)O2)C1)C(=O)c1ccccc1C3=O	-8.1	/	-7.2	59.2*	/	/	68.6*
CCOC(=O)CSc1nc(N)c(C#N)c(-c2ccc(OCC)cc2)c1C#N	2.9	1.4	4.4	-1.6	-2.9	2.2	/
COc1ccc(O)c(C(=O)C2c3ccccc3C(=O)N2c2ccc(C)cc2)c1 (stereo not drawn)	-1.4	3.9	2.3	39.9*	4.0	1.1	-1.1
Nn1c(Cc2ccccc2F)nnc1SCC(=O)N1CC(=O)Nc2ccccc21	-5.8	1.6	2.8	0.1	2.6	9.9	/
Cc1cc(/C=C2\SC(=S)NC2=O)c(C)[nH]1	-0.3	15.0	0.8	45.6*	-0.7	12.0	1.0
Cc1ccc(NC(=O)C2CCCCC2C(=O)O)cc1Cl (stereo not drawn)	1.3	-4.1	-0.9	1.0	-1.8	-3.5	/
Cc1cc([N+](=O)[O-])nn1Cc1noc(C(=O)NCc2ccc3c(c2)OCO3)n1	0.6	-10.4	-0.5	3.1	4.7	3.6	/
CSc1nc(C)c(C(=O)C[n+]2ccc(C)cc2)cc1C#N	0.4	-5.9	1.9	0.9	7.7	2.8	/
N#CCN(CC#N)C(=O)C1c2ccccc2Oc2ccccc21	-2.1	5.2	1.2	62.2*	1.9	12.3	2.6
Oc1ccc(-c2nc(-c3ccc(O)c(O)c3)cs2)cc1	0.7	0.3	3.5	49.5*	-0.2	-4.3	37.9*
CC1=C(/C=C/C(C)=C/C=C/C(C)=C/C(=O)Nc2ccc(O)cc2)C(C)(C)CCC1	-0.5	-1.1	2.6	54.0*	8.3	2.4	53.4*
CCOC(=O)C(C)/C(C)=N/NC(=O)c1cc2ccccc2cc1O (stereo not drawn)	8.0	3.7	1.4	45.8*	2.4	4.1	3.6
COc1ccccc1OCCCn1c(=O)oc2ccc(C)cc21	-2.0	-4.7	4.1	-7.1	3.6	2.5	/
COc1ccc(C[C@H]2CN3C(=NC[C@@H]3Cc3ccc(O)cc3)N2CCNC(=O)c2ccc(C)c(Br)c2)cc1	13.2	-3.7	3.9	2.4	-2.3	4.8	/
COc1cc([C@@H]2CC=C(C(=O)O)[C@H](c3cccc(Cl)c3)N2S(=O)(=O)c2ccc(C)cc2)cc(OC)c1OC	2.7	6.8	0.6	-2.9	-3.8	19.1	/
O=C(c1ccc2c(=O)n(Cc3ccc(Cl)cc3)c(=S)[nH]c2c1)N1CCCC1	0.3	-2.0	-0.1	1.0	-4.3	3.3	/
O=C(Nc1cccnc1)c1ccc(Cl)c(S(=O)(=O)N2CCCCC2)c1	0.1	4.3	1.1	3.6	9.5	5.0	/
N[C@@H](Cc1cc(I)c(Oc2cc(I)c(O)c(I)c2)c(I)c1)C(=O)O	16.5*	/	0.6	44.0*	/	/	39.0*
CCCOC(=O)c1cc(-c2ccc(/C=C3/C(=O)N(C)C(=O)C(C#N)=C3C)o2)ccc1Cl	-1.9	11.1	8.0	58.4*	6.8	7.1	26.3*
C[C@H](NC(=O)c1ccc2c(c1)OCO2)c1nnc2ccccn12	-0.8	-9.9	1.0	-1.6	0.7	9.6	/
Cc1ccc(NC(=O)c2cc3c(=O)oc4ccc(C)cc4c3s2)nc1	3.0	/	-1.0	66.3*	/	/	6.2
C=CCc1ccc(OCCCNCc2ccccc2)c(OC)c1	4.0	-2.8	4.0	-2.9	-1.0	7.2	/
COc1ccc(-c2noc(Cc3ccc(Cl)cc3)n2)cc1OC	0.6	-13.6	2.6	13.4	16.1	-1.1	/
SMILES	PP1 inh	PAFAH2 FP inh	PP5 primary	pPAFAH inh	PAFAH1B2 inh	PAFAH1B3 inh	pPAFAH confirm
O=C(NCc1ccccc1)C(c1ccco1)N(C(=O)c1cnccn1)c1ccc(F)cc1 (stereo not drawn)	-0.5	-0.8	-0.7	-3.0	5.3	5.7	/
Cc1ccc(/C=C2\Oc3c(ccc(O)c3CN3CCN(C)CC3)C2=O)cc1	-2.2	26.4	2.8	6.4	1.0	5.4	/
N#CC1=C(N)Oc2cc(O)c(C=Nc3ccccc3)cc2C1c1ccccc1 (stereo not drawn)	1.0	6.7	2.6	8.4	5.0	-3.2	/
CCCCn1c(N)c(N(CCC(C)C)C(=O)COC(=O)c2sccc2C)c(=O)[nH]c1=O	-2.1	-1.7	2.3	-4.5	4.2	9.9	/
CC(NC(=O)COC(=O)COc1ccc(Cl)cc1)c1ccccc1 (stereo not drawn)	/	1.2	/	15.5	18.4	2.1	/
COc1cc(NC(c2ccccc2)c2ccccc2)cc(OC)c1OC	-0.2	1.0	3.5	44.1*	-4.6	-4.9	42.8*
COc1cccc(C2C(C(=O)c3cc4cccc(OC)c4o3)=C(O)C(=O)N2c2cc(C)on2)c1OC (stereo not drawn)	11.4	26.5	4.0	-3.3	3.1	5.9	/
CC(=O)CSc1nc2c(c(=O)[nH]c(=O)n2C)n1Cc1ccccc1Cl	0.2	0.8	-0.3	-1.6	1.7	-0.4	/
Cc1ccc(NS(=O)(=O)c2ccc(NC(=O)CN(c3cc([N+](=O)[O-])ccc3C)S(C)(=O)=O)cc2)c(C)c1	2.6	-62.3	2.7	41.8*	-23.7	-39.4	51.1*
Cc1cc(S(=O)(=O)N2CCCC2)ccc1OCC(=O)Nc1ccc(C(N)=O)cc1	1.5	3.0	0.0	49.6*	-0.8	3.9	4.1
CCC(=O)OC1(C)C(=O)C=C2C=C(c3ccsc3)OC=C2C1=O (stereo not drawn)	-0.2	15.8	1.6	48.2*	-5.3	6.0	33.8*
O=C(CCNC(=O)c1ccccc1Cl)Nc1ccc(S(=O)(=O)Nc2ncccn2)cc1	-2.7	4.3	0.0	-3.1	0.1	-1.8	/
O=C(NN1CCOCC1)c1cnn2c(C(F)F)cc(-c3ccccc3)nc12	-0.1	-4.0	-1.1	0.8	-3.9	-1.9	/
CC(=O)N1CCc2c(sc(NC(=O)CS(=O)(=O)c3ccc(F)cc3)c2C#N)C1	-3.4	12.2	-1.6	42.9*	6.1	14.4	6.8
C/C(CC(=O)N1CCCC1)=N\NC(=O)c1cc2ccccc2cc1O	6.2	11.7	3.4	47.5*	4.0	7.1	14.8
CCCn1nc([N+](=O)[O-])c(C(C#N)c2nc3ccccc3s2)c(Cl)c1=O (stereo not drawn)	12.9	60.1*	7.7	56.5*	15.2	14.5	51.4*
